Assay outcomes: PubChem, The Scripps Research Institute Molecular Screening Center
Only some compounds are listed: those with a hit (about 1.8% of all), similar ones and a draw of the others.
Fam108B counter: counter-screen for RBBP9 inhibitors: inhibitors of mouse Fam108B; recombinant Fam108B, FP-Rh probe fluorescence polarization; 300,000 compounds, 0.33% hits; inhibition, % at 9.51 µM;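 active = inhibition above the screen mean inhibition plus 3 SD, computed separately per campaign, cut at about 18% in these data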;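 note: inhibitors lower polarization as less probe binds the enzyme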
PP5 inh: inhibitors of human protein phosphatase 5 (PP5) | P53041 | purified PP5c, OMFP substrate fluorescence | inhibition, % at 6.7 µM | 320,000 compounds, 0.18% hits | AID 1987;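 active = inhibition above the campaign's mean inhibition across all tested compounds plus 3 SD, cut at about 9.5% in these data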;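 note: 0% = DMSO only and 100% = 100 µM cantharidin control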
LYPLA1 counter: LYPLA1 (human) inhibition in PME1 counter-screen. AID 2174. 320,000 compounds, 0.16% hits. O75608. inhibition, % at 5.9 µM. recombinant LYPLA1, FP-Rh probe fluorescence polarization;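 active = inhibition above the mean of all tested compounds plus 3 SD, set per campaign, cut at about 14% in these data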;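 note: inhibitors block serine hydrolase probe labeling of LYPLA1 so polarization falls; 0% = enzyme with DMSO and 100% = wells lacking LYPLA1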
LYPLA2 counter: blocks human lysophospholipase 2, a PME1 counter-screen; O95372; recombinant LYPLA2, FP-Rh probe fluorescence polarization; inhibition, % at 5.9 µM; 320,000 compounds, 0.38% hits; AID 2177;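 active = inhibition above the screen-wide mean plus 3 SD, limit set per campaign, cut at about 26% in these data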;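 note: 0% = LYPLA2 with DMSO and 100% = wells lacking LYPLA2 enzyme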
PME-1 primary: PME-1 (human) inhibition. Q9Y570. recombinant PME-1, FP-Rh probe fluorescence polarization. inhibition, % at 5.9 µM. 320,000 compounds, 0.53% hits. AID 2130;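 active = inhibition above the campaign mean of all compounds plus 3 SD, cut at about 26% in these data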;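 note: competitive labeling of PME-1 active site by serine hydrolase directed probe; 0% = PME-1 with DMSO and 100% = wells lacking PME-1 enzyme; inhibitors block probe labeling so polarization falls and inhibition rises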
Target sequence (Q9Y570 whole entry, looked up): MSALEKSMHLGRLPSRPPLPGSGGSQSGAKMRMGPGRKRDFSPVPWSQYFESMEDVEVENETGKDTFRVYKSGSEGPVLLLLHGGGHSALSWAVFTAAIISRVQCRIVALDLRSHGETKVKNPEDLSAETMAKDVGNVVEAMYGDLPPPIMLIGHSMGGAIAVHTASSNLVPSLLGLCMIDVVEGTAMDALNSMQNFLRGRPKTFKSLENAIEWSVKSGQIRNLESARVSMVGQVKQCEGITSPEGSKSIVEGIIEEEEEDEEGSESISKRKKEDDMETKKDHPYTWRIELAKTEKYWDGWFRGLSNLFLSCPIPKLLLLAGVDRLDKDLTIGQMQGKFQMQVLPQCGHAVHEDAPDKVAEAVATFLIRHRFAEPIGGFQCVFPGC
PP1 counter: counter-screen for PP5 inhibitors: inhibitors of human PP1-alpha; P62136; purified PP1alpha, OMFP fluorescence; inhibition, % at 6.7 µM; 320,000 compounds, 0.9% hits; AID 2235;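 active = inhibition above the mean inhibition of all tested compounds plus 3 SD, computed separately for each screening campaign, cut at about 15% in these data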
Target sequence (P62136 whole entry, looked up): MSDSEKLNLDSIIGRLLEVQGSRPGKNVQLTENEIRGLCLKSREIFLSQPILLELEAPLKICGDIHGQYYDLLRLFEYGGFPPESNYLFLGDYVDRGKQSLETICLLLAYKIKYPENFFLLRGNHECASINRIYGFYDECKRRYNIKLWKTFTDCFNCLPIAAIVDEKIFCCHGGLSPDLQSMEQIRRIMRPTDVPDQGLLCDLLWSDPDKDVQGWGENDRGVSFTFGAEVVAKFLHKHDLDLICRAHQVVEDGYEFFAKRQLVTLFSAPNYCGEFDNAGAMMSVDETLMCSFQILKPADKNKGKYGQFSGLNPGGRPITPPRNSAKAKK
LYPLA2 confirm: LYPLA2 (human) inhibition, confirmation counter-screen; 1,100 compounds, 72% hits; shares compounds with LYPLA2 counter; inhibition, % at 5.9 µM; recombinant LYPLA2, FP-Rh probe fluorescence polarization;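 active = mean inhibition across replicates above the hit cutoff set in the primary screen, cut at about 26% in these data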;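 note: blocked labeling of the enzyme by serine hydrolase FP-Rh probe lowers polarization; 0% = enzyme with DMSO and 100% = wells lacking LYPLA2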
LYPLA2 gel ABPP: inhibitors of human LYPLA2. shares compounds with LYPLA2 counter. rhLYPLA2 in mouse brain proteome, gel ABPP FP-Rh. inhibition, % at 20 µM. 150 compounds, 30% hits. AID 652029;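 active = inhibition of LYPLA2 enzyme probe labeling above about 50%, limit read from the data; inactive = inhibition below that limit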;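 note: loss of FP-Rh probe labeling of the LYPLA2 gel band measured as band density; 0% = DMSO only control band and 100% = blank gel background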
PP1 inh confirm: confirmation of human PP1 phosphatase inhibitors | shares compounds with PP1 counter | purified PP1alpha, OMFP substrate fluorescence | inhibition, % at 6.7 µM | 1,900 compounds, 52% hits;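 active = mean PP1 inhibition above a set limit taken from the earlier primary screen, cut at about 15% in these data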
PP5 counter: PP5 phosphatase inhibition, counter-screen for PP1 inhibitors; 1,900 compounds, 4% hits; inhibition, % at 6.7 µM; shares compounds with PP1 counter; purified PP5c, OMFP fluorescence;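 active = mean PP5 inhibition over triplicate wells above about 9.5% taken from the earlier PP1 screen, limit read from the data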
An asterisk follows results filed as active; . = not tested or not shown.

SMILES | Fam108B counter | PP5 inh | LYPLA1 counter | LYPLA2 counter | PME-1 primary | PP1 counter | LYPLA2 confirm | others
C#CCOCCOCCOCCNc1nc(N2CCN(C(=O)CCCCCCCCCCNC(=O)[C@H]([C@@H](C)CC)n3cc(CCCCCN)nn3)CC2)nc(N2CCN(C(=O)CCCCCCCCCCNC(=O)[C@H]([C@@H](C)CC)n3cc(CCCCN=C(N)N)nn3)CC2)n1 | -7.5 | 9.0 | 10.8 | 56.8* | -15.6 | 69.5* | 56.3* | PP1 inh confirm=45.2*;PP5 counter=1.3
O=[N+]([O-])c1ccc(Sc2ccc(Cl)c(Cl)c2)nc1 | 4.0 | 1.4 | 3.2 | 39.5* | -1.4 | -1.0 | 31.0*
N#Cc1cnn2c(-c3cccc([N+](=O)[O-])c3)ccnc12 | . | -0.6 | 1.0 | -1.4 | 5.1 | -1.8 | .
Cc1ccccc1OCC(O)CN1CCN(CCN2C(=O)c3cccc4cccc(c34)C2=O)CC1 (stereo unspecified) | -4.7 | 6.2 | -3.3 | 39.2* | 1.0 | -2.0 | 47.8*
CC(=O)c1c(C)[nH]c(C(=O)OCC(=O)NCc2cccs2)c1C | . | 3.0 | -1.2 | 5.9 | 9.0 | -1.7 | .
O=c1ccc(Cl)nn1-c1ccccc1 | -1.2 | 0.5 | 0.8 | 7.2 | -4.5 | 0.7 | .
Cc1ccc(C(C)C)cc1S(=O)(=O)NC1CC(C)(C)NC(C)(C)C1 | -1.1 | 0.8 | 3.8 | 1.1 | 1.5 | -2.6 | .
CCn1c(=O)c(C(=O)Nc2ncccc2O)c(O)c2ccccc21 | -2.6 | 0.7 | -0.9 | 1.4 | -2.5 | 14.4 | .
NC(=O)CC(NC(=O)c1ccccc1)c1ccc(N2CCN(c3ccc(F)cc3)CC2)c([N+](=O)[O-])c1 (stereo unspecified) | -7.5 | 1.8 | -3.7 | 27.1* | -1.3 | 18.0* | 33.1* | PP1 inh confirm=-51.7;PP5 counter=-2.8
Cc1ccc(C(c2cc(Cl)c3cccnc3c2O)N2CCN(C)CC2)cc1 (stereo unspecified) | -2.6 | 4.8 | -8.4 | -2.3 | 6.2 | 26.9* | . | PP1 inh confirm=11.4;PP5 counter=-2.8
C#CCOCCOCCOCCNc1nc(N2CCOCC2)nc(N2CCN(C(=O)[C@H](Cc3cc4ccccc4[nH]3)n3cc([C@@H](N)Cc4ccc(O)cc4)nn3)CC2)n1 | -0.8 | -0.2 | -0.2 | 2.4 | -1.2 | -2.2 | .
CCOc1ccc(C(=O)COC(=O)c2cccc(-n3cnnn3)c2)cc1 | -1.3 | 1.4 | -2.1 | 1.4 | 5.2 | -1.9 | .
S=c1[nH]nc(COc2ccccc2)n1/N=C/c1cccc(Br)c1 | 2.9 | -1.0 | -4.6 | -6.7 | 6.2 | 32.7* | . | PP1 inh confirm=-0.5;PP5 counter=-7.0
O=C(N/N=C/c1ccc2c(c1)OCO2)c1sc2cc(Cl)ccc2c1Cl | 1.2 | -0.2 | -1.6 | 2.7 | -10.2 | -4.6 | .
CCCOc1ccc(C2C(C(=O)c3cc4ccccc4o3)=C(O)C(=O)N2c2cc(C)on2)cc1OC (stereo unspecified) | 1.3 | 5.0 | -1.5 | -0.4 | 3.0 | 33.3* | . | PP1 inh confirm=36.8*;PP5 counter=-1.5
CCOC(=O)Cc1cc(=O)n2[nH]c(-c3ccc(C)cc3)cc2n1 | -1.9 | -3.0 | -5.9 | 1.6 | -1.5 | 18.2* | . | PP1 inh confirm=10.3;PP5 counter=1.1
COc1cc(OC)nc(Oc2ccc(N)c(C)c2)n1 | 1.0 | 1.4 | 5.2 | 9.4 | -3.9 | 0.2 | .
CCOc1cc(/C=N/N=C(N)N)ccc1OCc1ccc(Cl)cc1 | 1.6 | 4.0 | -1.7 | -3.1 | 11.5 | 18.7* | . | PP1 inh confirm=11.4;PP5 counter=-0.4
O=C1CCc2cc(S(=O)(=O)Nc3ccc(F)cc3)cc3c2N1CC3 | -1.0 | 0.5 | -0.4 | 4.5 | -4.8 | -8.6 | .
CN(C)S(=O)(=O)c1cccc(C(=O)Nc2cc3c(cc2C(=O)O)OCCCO3)c1 | 1.0 | -0.1 | -4.0 | -7.4 | -3.1 | -0.2 | .
CN(CC(=O)Nc1ccc(F)cc1)C(=O)c1cc(-c2ccco2)nc2ccccc12 | 0.1 | 0.4 | -1.8 | -4.8 | -4.3 | 4.4 | .
CC(=O)Nc1nc(C)c(Oc2ccc(C)cc2)c(=O)[nH]1 | 1.8 | 1.1 | 2.5 | 2.6 | 1.1 | -3.5 | .
O=C(c1ccc(N2CCN(C(=O)c3ccc(F)c(F)c3)CC2)cc1)c1cccc(F)c1 | 4.3 | 3.2 | -3.6 | 32.1* | 5.4 | -0.2 | 33.2*
Cc1ccccc1NC(=O)NC1(C(=O)NCC2CCCO2)CCCCC1 (stereo unspecified) | 5.0 | 1.6 | 1.7 | 3.1 | 1.5 | -4.8 | .
O=C(Nc1cccc2ncccc12)c1ccc([N+](=O)[O-])o1 | -2.8 | 1.6 | 0.1 | 2.0 | 6.2 | 1.8 | .
SMILES | Fam108B counter | PP5 inh | LYPLA1 counter | LYPLA2 counter | PME-1 primary | PP1 counter | LYPLA2 confirm | others
COc1ccc(S(=O)(=O)NCC(=O)N(Cc2ccco2)C(C(=O)NC(C)(C)C)C(C)C)cc1 (stereo unspecified) | 1.5 | -1.1 | 5.2 | -3.2 | -2.8 | 3.1 | .
Cc1ccccc1C1C(C#N)=C2N=C(N)c3c(sc4c3CCCCC4)N2C2=C1C(=O)CCC2 (stereo unspecified) | 0.9 | 0.8 | 0.7 | 4.0 | 8.1 | 25.4* | . | PP1 inh confirm=18.2*;PP5 counter=9.0
Cc1cccc(NC(=O)CN(CC2CCCO2)C(=O)c2oc3ccccc3c2C)c1C (stereo unspecified) | . | 0.4 | 2.0 | -0.8 | 3.8 | 1.2 | .
O=C(NCCN1CCCC1)c1ccc(Cn2c(=S)[nH]c3cc4c(cc3c2=O)OCO4)cc1 | -0.1 | 3.3 | -1.0 | 4.9 | -7.1 | 8.2 | .
O=C(c1ccc(CNS(=O)(=O)c2ccccc2)cc1)N1CCN(Cc2ccccc2)CC1 | 2.1 | 1.0 | 0.2 | 32.7* | 2.1 | -1.7 | 32.2*
CCC(OCC(O)CN1CCN(CCN2C(=O)c3cccc4cccc(c34)C2=O)CC1)c1ccccc1 (stereo unspecified) | 1.7 | 1.5 | 3.1 | 44.9* | -9.2 | 2.1 | 46.2*
CCCCC(=O)NC(c1ccco1)c1cc(Cl)c2cccnc2c1O (stereo unspecified) | 2.8 | -4.5 | -6.0 | -3.3 | -5.2 | 13.3 | .
CC(=O)NC(c1cc(Cl)c2cccnc2c1O)C1CC1 (stereo unspecified) | . | -0.2 | -1.6 | 5.2 | -5.2 | 1.3 | .
COc1ccc(C(=O)NCc2nnc(SCC(=O)N3CCCC3)o2)cc1 | 0.8 | 0.4 | 0.8 | 1.4 | 1.3 | -2.2 | .
COc1cccc(S(=O)(=O)NCc2ccc(C(=O)N3CCN(c4ccccc4OC)CC3)cc2)c1 | -2.0 | 7.1 | 0.1 | 57.5* | -4.1 | -0.9 | 69.9* | LYPLA2 gel ABPP=34.0
Cc1ccc(NC2c3ncccc3C(=O)N2Cc2cccs2)cc1 (stereo unspecified) | 3.4 | 5.1 | -2.5 | -7.0 | -1.8 | 23.3* | . | PP1 inh confirm=20.4*;PP5 counter=-1.9
Cc1sc2nc(CSC(C)C(=O)N(C)CC(=O)Nc3ccccc3C(F)(F)F)[nH]c(=O)c2c1C (stereo unspecified) | 4.5 | -1.8 | 0.7 | 1.8 | -1.8 | 0.2 | .
COc1ccc(CNC(=O)Cc2cn(C)c3ccccc23)c(OC)c1 | 2.1 | -0.3 | 0.4 | -0.1 | 2.9 | -1.6 | .
CCCCCCCOc1ccc(OC(=O)c2cccnc2)cc1 | -4.5 | 1.9 | 1.1 | 40.9* | 3.4 | -0.4 | 47.9*
O=C(CC1S/C(=N/N=C/c2c[nH]c3ccccc23)NC1=O)Nc1ccccc1 (stereo unspecified) | 10.1 | 0.0 | 1.6 | 6.3 | 6.7 | 4.5 | .
